Results on 40 compounds are retold here after PubChem BioAssay (NCI).

About 83,000 compounds went through this panel and 20% of them were active in at least one assay; those are over-represented in the sample as a whole.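 48-hour exposure, single concentration, 96-well plates; percent growth endpoint where 0 means no net growth. Active: below 10.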 Values without a mark were called inactive. The source made the active and inactive calls.

For the test, the system named is MDA-MB-435 melanoma. Kind of test: NCI-60 one-dose screen, 48 h (100 = growth as untreated, 0 = no growth, -100 = all killed). As to conditions: 10 µM unless noted. How it is done:
Growth inhibition of the MDA-MB-435 human Melanoma tumor cell line is measured as a screen for anti-cancer activity. Cells are grown in 96 well plates and exposed to the test compound for 48 hours. Compounds are tested at a single concentration, which is 10^-5 M for most compounds. The reported endpoint is percent growth (GI% or GIPRCNT), where numbers from 0 - 100% represent growth inhibition, and numbers from -100% - 0 represent cell death. For example, a value of 40 represents 60% growth inhibition. A value of 0 means no net growth occurred over the course of the experiment. A value of -40 indicates 40% of cells at the beginning of the experiment died by the end of the experiment. A value of -100 means all cells are dead at the end of the experiment.
NCI-60 Human Tumor Cell Lines Screen was performed using the standard one-dose NCI protocol, which is described in more detail at https://dtp.cancer.gov/discovery_development/nci-60/default.htm.
Compounds with GIPRCNT values below 10 were considered active. Activity score was based on GIPRCNT using the following formula: […]
Score is 0 for GIPRCNT values of 100 or above, 50 for GIPRCNT values of 0, and 100 for GIPRCNT values of -100.
On to `COc1ccc([C@H]2c3[nH]c4ccccc4c3C[C@H]3C(=O)N(CCCCCCC(=O)NO)CC(=O)N23)cc1`, for which the growth is 24.6%.
Consider `Nc1ncnc2c1N=C(c1ccc3c(c1)OCO3)CC(c1ccc(Cl)cc1)N2` (stereo not given), for which the growth is 78.7%.
Turning to `CC1CCCN(CCCCOc2ccc(-c3ccc(C#N)cc3)cc2)C1` (stereo not given), the growth was 99.4%.
In the case of `C=C1C(=O)O[C@H]2[C@H]1CC/C(COC(=O)NCc1[nH]nc3ccccc13)=C\CC[C@@]1(C)O[C@@H]21` it was 37.3%; in that of `CC(=O)CC(c1ccc([N+](=O)[O-])cc1)c1c(O)c2ccccc2oc1=O` (stereo not given), 103%.
Then `CCc1c(C)c2ccc(O)c(-c3cc(-c4ccccc4)c(C#N)c(=O)[nH]3)c2oc1=O`, with 114%; and `CCN(CC)c1ccc(/C=C2/NC(=O)NC2=O)cc1`, with -34.1% (active).
As for `COc1ccc(C(=O)OC2C(OC3C(O)COC(O[C@H]4C[C@H]5[C@@H]6CC=C7C[C@@H](O)CC[C@]7(C)[C@H]6CC[C@]5(C)[C@H]4[C@H](C)C(=O)CCC(C)C)C3OC(C)=O)OCC(O)C2O)cc1` (stereo not given in full), the growth is -47.4% (active).
Then `O=C(CC(=O)c1cccc(Cl)c1)c1cccc(Cl)c1`, with 47.9%.
In the case of `ClC1=NC(Cl)C(Cl)=N/C1=N\c1ncn[nH]1` (stereo not given) it was 13.8%; in that of `Cc1nn(-c2ccccc2)c2nc3c(nc12)C1=NCCN1C(c1ccc(Cl)cc1)N3` (stereo not given), 51.5%.
In the case of `Cc1nn(-c2cccc(Cl)c2)c(C)c1N=Nc1ccc(Br)cc1` it was 99.8%; in that of `O=C(/C=C/c1ccccc1Br)c1cccc(OCCCCOc2cccc(C(=O)/C=C/c3ccccc3Br)c2)c1`, 97%; in that of `CNCCCn1c2c(c3ccc(Cl)cc3c1=O)C(=O)c1cc(OC)cnc1-2`, 55.8%.
Take `COc1cc(C2CC(c3ccc(Cl)cc3)=NN2C(C)=O)ccc1Oc1nc2c(c(=O)n(C)c(=O)n2C)n1C` (stereo not given): the growth is 64.1%.
In the case of `Cn1c(=O)c2c(nc(N/N=C/c3ccccc3Cl)n2C)n(C)c1=O` it was 109%; in that of `O=C(O)CSc1ccc(NCc2oc(CO)cc(=O)c2O)cc1`, 116%.
`O=C(c1ccccc1)c1cccc(C(Br)Br)c1`: the growth was 30.9%.
For the compound `COc1cc(C2CC(c3ccc(Cl)cc3)=NN2C(C)=O)ccc1Oc1ccnc2cc(Cl)ccc12` (stereo not given), the growth was 62%.
As to `COc1ccc(C2c3cccn3-c3ccccc3N2C(C)=O)cc1` (stereo not given), the growth was 57%.
Then `CCC1N=C(N)N=C(N)N1c1ccc(Cl)cc1` (stereo not given), with 79.5%; and `CCN(CC)CCCC(C)Nc1c(-c2ccccc2)cnc2cc(Cl)ccc12` (stereo not given), with 38.2%; and `CC(C)c1cccc(C#N)c1`, with 101%.
Then `Cn1c(-c2ccccc2)cc(=O)n1-c1ccccc1`, with 98.4%.
Then `CN1C2CCC1/C(=C\c1ccc(F)cc1)C(=O)/C2=C/c1ccc(F)cc1`, with 31.3%.
For the compound `Oc1ccccc1-c1nnc(COc2ccc(Cl)cc2Cl)o1`, the growth was 63.9%.
Consider `CCCCCCCC/C=C\CCCCCCCC(=O)OCCCCCC`, for which the growth was 101%.
Regarding `CN(C)c1nc(-c2cccs2)n2nc(-c3ccc(Cl)cc3)cc2n1`, the growth is 63.1%.
In the case of `O=C(O/C(=C/c1ccccc1)C(F)(F)F)c1ccccc1` it was 107%.
In the case of `COc1cc(C2CC(c3ccc(C)cc3)=NN2C=O)ccc1Oc1nc2c(c(=O)n(C)c(=O)n2C)n1C` (stereo not given) it was 62.7%.
For `COc1cc2c(=O)n(CCCN(C)C)c3c4cc[nH]c4ncc3c2cc1OC`, the growth was 51%.
In the case of `COC(=O)C(Br)(C(=O)OC)C(Br)C(Br)C(Br)c1ccccc1` (stereo not given) it was 47.9%; in that of `CCOC(=O)N1C2CCC(C2)N1C(=O)OCC`, 113%; in that of `C=C(C)[C@@H]1CC[C@]2(C(=O)NS(=O)(=O)c3ccccc3)CC[C@]3(C)[C@H](CC[C@@H]4[C@@]5(C)CC[C@H](OC(=O)NS(=O)(=O)c6ccccc6)C(C)(C)[C@@H]5CC[C@]43C)[C@@H]12`, 12.8%.
Then `O=C1C(Cl)=C(Nc2cccc3ccccc23)C(=O)c2ccccc21`, with 55.9%; and `CC1(C)CN(CCNc2nccc(-c3c(-c4cccc(O)c4)nc4sccn34)n2)S(=O)(=O)N1`, with 19.9%.
Then `CS(=O)(=O)c1ccc(C(=O)N/N=C/c2ccccc2O)cc1`, with 59.7%; and `O=C(/C=C/c1ccccc1)c1c[nH]c2ccccc2c1=O`, with -18.4% (active).
For `COc1cc(/C=C/c2cc(/C=C/c3ccc(O)c(OC)c3)n(C(=O)c3ccccc3Br)n2)ccc1O`, the growth was -30.5% (active).
In the case of `CC(SC(C)C(=O)N/N=C/c1cccc(Cl)c1)C(=O)N/N=C\c1cccc(Cl)c1` (stereo not given) it was 72.8%.
